# Assays:
# Test in all cases: DAPPL (digital affinity profiling via proximity ligation, sequencing); 10 mM Tris-HCl pH 7.5, 50 mM NaCl, 1 mM DTT, 4% glycerol, room temperature, 30 min; GST-TFs on glutathione beads, 16-mer random dsDNA library, 0.1% formaldehyde crosslink after washing; high values mean tight binding
# FLI1 = biological target: T1, FLI1 (Homo sapiens, UniProt Q01543 1-452); conditions: protein: recombinant; tags: N-terminal GST; dsDNA, one strand shown
# T1 sequence: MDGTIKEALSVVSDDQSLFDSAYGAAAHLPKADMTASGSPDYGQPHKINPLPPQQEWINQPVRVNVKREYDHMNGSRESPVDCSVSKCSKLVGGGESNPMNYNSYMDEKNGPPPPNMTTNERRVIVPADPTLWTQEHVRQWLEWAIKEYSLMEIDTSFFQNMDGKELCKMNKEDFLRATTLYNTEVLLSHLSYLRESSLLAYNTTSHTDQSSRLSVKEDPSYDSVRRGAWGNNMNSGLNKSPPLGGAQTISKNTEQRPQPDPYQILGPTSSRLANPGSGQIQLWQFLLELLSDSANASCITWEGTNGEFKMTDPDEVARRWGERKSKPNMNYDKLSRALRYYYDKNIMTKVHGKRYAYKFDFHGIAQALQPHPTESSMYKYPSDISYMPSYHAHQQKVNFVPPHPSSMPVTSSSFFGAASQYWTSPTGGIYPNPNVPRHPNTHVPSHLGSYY
# How it was run: (§1)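 Human transcription factors fused to GST were expressed in yeast, captured on glutathione beads, given DNA barcodes and pooled with a GST-only negative control. Pools were incubated with 200 nmole of a 16-mer random double-stranded DNA library in Tris/NaCl/DTT/glycerol buffer at room temperature for 30 min. They were then washed, crosslinked with 0.1% formaldehyde, proximity-ligated (BsaI/T4 ligase, 1 h, 37 °C), PCR-amplified and sequenced on an Illumina NextSeq500. Binding signal is each 6-mer's read frequency for a factor divided by its frequency for the GST control.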
# ELK1 = biological target: T2, ELK1 (Homo sapiens, UniProt P19419 1-428); conditions: protein: recombinant; tags: N-terminal GST; dsDNA, one strand shown
# T2 sequence: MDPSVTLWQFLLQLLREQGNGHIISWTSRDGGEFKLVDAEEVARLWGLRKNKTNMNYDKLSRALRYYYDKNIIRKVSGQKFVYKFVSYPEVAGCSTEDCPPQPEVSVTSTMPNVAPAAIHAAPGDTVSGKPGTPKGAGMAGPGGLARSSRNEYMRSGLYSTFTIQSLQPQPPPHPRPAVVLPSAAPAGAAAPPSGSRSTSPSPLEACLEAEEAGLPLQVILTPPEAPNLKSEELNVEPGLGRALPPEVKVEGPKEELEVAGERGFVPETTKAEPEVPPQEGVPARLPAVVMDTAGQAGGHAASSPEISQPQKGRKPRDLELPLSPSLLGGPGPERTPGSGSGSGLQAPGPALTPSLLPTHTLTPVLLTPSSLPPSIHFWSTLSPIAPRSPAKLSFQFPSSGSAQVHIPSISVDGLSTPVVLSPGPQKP
# How it was run: as §1
# GABPA = biological target: T3, GABPA (Homo sapiens, UniProt Q06546 1-454); conditions: protein: recombinant; tags: N-terminal GST; dsDNA, one strand shown
# T3 sequence: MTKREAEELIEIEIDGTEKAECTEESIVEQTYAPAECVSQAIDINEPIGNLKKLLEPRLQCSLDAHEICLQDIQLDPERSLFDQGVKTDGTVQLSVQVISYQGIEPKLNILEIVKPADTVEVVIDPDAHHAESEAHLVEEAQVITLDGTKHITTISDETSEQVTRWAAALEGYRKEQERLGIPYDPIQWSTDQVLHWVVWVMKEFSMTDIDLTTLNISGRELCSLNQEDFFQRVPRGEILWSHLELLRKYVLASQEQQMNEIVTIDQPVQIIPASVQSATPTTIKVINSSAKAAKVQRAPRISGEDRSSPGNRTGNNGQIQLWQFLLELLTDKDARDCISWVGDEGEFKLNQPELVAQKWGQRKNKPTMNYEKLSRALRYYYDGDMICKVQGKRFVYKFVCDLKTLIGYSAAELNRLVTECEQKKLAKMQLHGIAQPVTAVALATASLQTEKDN
# How it was run: as §1
# ERG = biological target: T4, ERG (Homo sapiens, UniProt P11308 1-479); conditions: protein: recombinant; tags: N-terminal GST; dsDNA, one strand shown
# T4 sequence: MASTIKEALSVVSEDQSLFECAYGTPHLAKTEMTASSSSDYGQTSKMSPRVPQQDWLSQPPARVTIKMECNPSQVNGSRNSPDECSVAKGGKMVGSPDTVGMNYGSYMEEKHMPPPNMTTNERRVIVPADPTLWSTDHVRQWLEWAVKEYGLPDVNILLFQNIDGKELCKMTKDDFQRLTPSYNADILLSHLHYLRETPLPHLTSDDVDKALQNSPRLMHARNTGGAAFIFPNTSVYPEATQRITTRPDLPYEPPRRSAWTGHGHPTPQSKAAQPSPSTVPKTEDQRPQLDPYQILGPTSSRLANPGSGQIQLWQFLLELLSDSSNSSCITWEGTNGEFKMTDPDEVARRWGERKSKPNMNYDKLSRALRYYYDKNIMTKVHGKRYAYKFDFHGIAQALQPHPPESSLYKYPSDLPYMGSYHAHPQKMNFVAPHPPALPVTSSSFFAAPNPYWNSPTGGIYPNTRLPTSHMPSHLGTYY
# How it was run: as §1
# ELF1 = ELF1 (Homo sapiens, UniProt P32519 1-619); conditions: protein: recombinant; tags: N-terminal GST; dsDNA, one strand shown
# How it was run: as §1
# EHF = biological target: T5, EHF (Homo sapiens, UniProt Q9NZC4 1-300); conditions: protein: recombinant; tags: N-terminal GST; dsDNA, one strand shown
# T5 sequence: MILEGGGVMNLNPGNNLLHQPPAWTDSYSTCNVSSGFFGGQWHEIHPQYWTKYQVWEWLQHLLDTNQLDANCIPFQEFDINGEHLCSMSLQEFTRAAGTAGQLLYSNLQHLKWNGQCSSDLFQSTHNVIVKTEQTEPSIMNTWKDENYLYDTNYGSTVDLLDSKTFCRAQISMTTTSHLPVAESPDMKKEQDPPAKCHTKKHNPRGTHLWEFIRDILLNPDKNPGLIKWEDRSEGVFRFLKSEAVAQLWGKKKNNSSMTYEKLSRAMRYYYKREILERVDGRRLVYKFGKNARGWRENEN
# How it was run: as §1
# SPI1 = SPI1 (Homo sapiens, UniProt P17947 1-270); conditions: protein: recombinant; tags: N-terminal GST; dsDNA, one strand shown
# How it was run: as §1
# SPIB = SPIB (Homo sapiens, UniProt Q01892 1-262); conditions: protein: recombinant; tags: N-terminal GST; dsDNA, one strand shown
# How it was run: as §1
# ELK3 = biological target: T6, ELK3 (Homo sapiens, UniProt P41970 1-407); conditions: protein: recombinant; tags: N-terminal GST; dsDNA, one strand shown
# T6 sequence: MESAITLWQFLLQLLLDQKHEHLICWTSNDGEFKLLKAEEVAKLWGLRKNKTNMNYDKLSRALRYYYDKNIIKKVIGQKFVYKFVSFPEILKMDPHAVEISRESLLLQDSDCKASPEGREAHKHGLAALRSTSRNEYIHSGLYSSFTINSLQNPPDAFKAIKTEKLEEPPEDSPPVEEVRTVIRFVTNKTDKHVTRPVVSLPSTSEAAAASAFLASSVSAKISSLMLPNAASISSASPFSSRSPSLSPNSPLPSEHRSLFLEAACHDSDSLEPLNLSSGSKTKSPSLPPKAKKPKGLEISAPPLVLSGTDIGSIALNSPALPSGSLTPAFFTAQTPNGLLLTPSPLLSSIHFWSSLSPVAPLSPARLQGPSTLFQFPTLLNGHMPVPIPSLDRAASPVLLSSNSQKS
# How it was run: as §1
# FEV = biological target: T7, FEV (Homo sapiens, UniProt Q99581 1-238); conditions: protein: recombinant; tags: N-terminal GST; dsDNA, one strand shown
# T7 sequence: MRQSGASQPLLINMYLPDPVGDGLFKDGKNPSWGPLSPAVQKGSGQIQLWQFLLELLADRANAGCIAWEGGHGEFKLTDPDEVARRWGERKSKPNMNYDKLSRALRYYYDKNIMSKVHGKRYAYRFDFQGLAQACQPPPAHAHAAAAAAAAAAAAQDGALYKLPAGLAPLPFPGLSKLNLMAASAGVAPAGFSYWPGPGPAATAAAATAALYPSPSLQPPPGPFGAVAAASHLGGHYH
# How it was run: as §1
# ETV5 = ETV5 (Homo sapiens, UniProt P41161 1-510); conditions: protein: recombinant; tags: N-terminal GST; dsDNA, one strand shown
# How it was run: as §1
# HSF1 = HSF1 (Homo sapiens, UniProt Q00613 1-529); conditions: protein: recombinant; tags: N-terminal GST; chain copies: 3; dsDNA, one strand shown
# How it was run: as §1
# SPIC = biological target: T8, SPIC (Homo sapiens, UniProt Q8N5J4 1-248); conditions: protein: recombinant; tags: N-terminal GST; dsDNA, one strand shown
# T8 sequence: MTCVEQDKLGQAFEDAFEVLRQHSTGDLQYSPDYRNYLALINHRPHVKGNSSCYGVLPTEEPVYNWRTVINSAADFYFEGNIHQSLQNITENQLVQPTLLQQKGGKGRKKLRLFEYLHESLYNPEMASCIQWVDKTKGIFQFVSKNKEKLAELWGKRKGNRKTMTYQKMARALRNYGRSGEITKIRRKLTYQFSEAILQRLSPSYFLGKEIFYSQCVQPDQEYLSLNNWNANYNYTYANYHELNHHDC
# How it was run: as §1
# ELF4 = ELF4 (Homo sapiens, UniProt Q99607 1-663); conditions: protein: recombinant; tags: N-terminal GST; dsDNA, one strand shown
# How it was run: as §1
# ELK4 = biological target: T9, ELK4 (Homo sapiens, UniProt P28324-2 1-405); conditions: protein: recombinant; tags: N-terminal GST; dsDNA, one strand shown
# T9 sequence: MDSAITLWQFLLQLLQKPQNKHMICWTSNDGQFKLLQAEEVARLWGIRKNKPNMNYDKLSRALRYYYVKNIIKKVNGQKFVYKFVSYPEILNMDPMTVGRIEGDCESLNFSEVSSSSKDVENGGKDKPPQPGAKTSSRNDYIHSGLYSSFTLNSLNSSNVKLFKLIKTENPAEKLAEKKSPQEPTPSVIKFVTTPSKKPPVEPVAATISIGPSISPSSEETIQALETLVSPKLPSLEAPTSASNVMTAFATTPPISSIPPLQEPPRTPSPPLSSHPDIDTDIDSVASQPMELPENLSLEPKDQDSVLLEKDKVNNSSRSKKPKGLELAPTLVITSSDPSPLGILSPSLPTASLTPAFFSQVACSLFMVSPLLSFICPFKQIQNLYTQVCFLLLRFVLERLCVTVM
# How it was run: as §1
# ETV2 = biological target: T10, ETV2 (Homo sapiens, UniProt O00321 1-342); conditions: protein: recombinant; tags: N-terminal GST; dsDNA, one strand shown
# T10 sequence: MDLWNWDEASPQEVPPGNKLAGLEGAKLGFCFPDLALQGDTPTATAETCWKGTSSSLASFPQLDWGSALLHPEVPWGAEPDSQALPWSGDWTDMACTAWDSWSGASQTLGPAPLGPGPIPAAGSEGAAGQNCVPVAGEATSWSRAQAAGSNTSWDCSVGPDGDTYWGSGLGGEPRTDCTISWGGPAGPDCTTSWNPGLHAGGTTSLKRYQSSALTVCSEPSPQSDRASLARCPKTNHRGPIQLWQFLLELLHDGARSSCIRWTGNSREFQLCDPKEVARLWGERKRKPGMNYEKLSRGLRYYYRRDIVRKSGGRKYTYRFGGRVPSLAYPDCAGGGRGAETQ
# How it was run: as §1
# ELF3 = biological target: T11, ELF3 (Homo sapiens, UniProt P78545 1-371); conditions: protein: recombinant; tags: N-terminal GST; dsDNA, one strand shown
# T11 sequence: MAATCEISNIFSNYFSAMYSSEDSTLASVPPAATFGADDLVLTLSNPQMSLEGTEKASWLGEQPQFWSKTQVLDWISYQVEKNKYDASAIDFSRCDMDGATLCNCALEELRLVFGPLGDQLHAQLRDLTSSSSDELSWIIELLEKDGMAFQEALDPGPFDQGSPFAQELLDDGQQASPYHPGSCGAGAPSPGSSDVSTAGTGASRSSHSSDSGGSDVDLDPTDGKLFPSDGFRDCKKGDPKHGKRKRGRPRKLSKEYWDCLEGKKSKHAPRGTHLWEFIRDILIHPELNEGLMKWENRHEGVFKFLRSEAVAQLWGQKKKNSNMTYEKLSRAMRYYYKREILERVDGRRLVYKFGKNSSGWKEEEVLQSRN
# How it was run: as §1
# CRX = CRX (Homo sapiens, UniProt O43186 1-299); conditions: protein: recombinant; tags: N-terminal GST; dsDNA, one strand shown
# How it was run: as §1
# ETV1 = ETV1 (Homo sapiens, UniProt P50549 1-477); conditions: protein: recombinant; tags: N-terminal GST; dsDNA, one strand shown
# How it was run: as §1
# CRX, sequence (O43186 whole entry): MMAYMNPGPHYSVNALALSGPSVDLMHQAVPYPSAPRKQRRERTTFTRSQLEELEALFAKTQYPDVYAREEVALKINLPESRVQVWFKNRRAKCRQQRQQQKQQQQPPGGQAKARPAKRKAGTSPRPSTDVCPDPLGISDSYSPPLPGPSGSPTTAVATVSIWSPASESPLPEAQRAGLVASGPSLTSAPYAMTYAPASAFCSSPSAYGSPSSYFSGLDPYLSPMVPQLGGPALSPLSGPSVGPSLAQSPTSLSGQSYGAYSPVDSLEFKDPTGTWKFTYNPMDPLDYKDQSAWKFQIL
# HSF1, sequence (Q00613 whole entry): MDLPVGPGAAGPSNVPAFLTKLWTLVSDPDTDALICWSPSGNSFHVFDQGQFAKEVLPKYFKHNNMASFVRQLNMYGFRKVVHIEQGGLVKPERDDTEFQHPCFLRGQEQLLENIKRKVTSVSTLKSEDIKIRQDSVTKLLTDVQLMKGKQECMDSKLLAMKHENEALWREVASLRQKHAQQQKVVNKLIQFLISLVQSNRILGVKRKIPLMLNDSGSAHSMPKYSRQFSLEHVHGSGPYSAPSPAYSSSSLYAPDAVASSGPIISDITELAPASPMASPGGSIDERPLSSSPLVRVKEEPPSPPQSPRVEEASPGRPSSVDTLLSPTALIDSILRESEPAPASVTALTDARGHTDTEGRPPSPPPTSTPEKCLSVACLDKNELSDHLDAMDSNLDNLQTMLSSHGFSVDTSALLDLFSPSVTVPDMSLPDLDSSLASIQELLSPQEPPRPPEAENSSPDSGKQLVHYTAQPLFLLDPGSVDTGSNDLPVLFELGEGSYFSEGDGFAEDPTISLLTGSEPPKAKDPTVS
# ETV1, sequence (P50549 whole entry): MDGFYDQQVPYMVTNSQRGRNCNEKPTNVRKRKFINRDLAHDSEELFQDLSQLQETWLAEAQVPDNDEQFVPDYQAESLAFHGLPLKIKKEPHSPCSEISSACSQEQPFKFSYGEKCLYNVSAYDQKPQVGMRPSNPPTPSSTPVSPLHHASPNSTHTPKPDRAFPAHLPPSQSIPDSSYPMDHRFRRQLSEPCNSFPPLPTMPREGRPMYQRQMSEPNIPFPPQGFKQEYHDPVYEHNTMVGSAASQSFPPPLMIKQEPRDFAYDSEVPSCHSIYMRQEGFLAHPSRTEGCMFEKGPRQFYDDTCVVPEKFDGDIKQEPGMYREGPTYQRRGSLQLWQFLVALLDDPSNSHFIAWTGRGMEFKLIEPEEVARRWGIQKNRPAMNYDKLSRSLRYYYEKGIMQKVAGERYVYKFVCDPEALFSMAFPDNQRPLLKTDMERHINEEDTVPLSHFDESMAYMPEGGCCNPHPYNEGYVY
# ETV5, sequence (P41161 whole entry): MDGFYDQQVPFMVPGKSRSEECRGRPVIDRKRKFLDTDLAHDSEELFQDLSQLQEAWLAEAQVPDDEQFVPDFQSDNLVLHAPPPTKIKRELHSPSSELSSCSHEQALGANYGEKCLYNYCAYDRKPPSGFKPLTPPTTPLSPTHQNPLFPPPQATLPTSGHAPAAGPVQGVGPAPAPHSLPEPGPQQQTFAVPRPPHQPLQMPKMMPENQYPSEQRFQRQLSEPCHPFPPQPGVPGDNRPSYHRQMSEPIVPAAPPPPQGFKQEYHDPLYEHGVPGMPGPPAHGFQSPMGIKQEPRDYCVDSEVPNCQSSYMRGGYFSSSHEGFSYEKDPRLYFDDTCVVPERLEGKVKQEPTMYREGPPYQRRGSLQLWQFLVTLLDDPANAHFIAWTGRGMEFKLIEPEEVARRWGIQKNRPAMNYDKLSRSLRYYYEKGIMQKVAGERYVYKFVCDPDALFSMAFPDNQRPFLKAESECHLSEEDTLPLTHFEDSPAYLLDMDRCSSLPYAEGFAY
# ELF1, sequence (P32519 whole entry): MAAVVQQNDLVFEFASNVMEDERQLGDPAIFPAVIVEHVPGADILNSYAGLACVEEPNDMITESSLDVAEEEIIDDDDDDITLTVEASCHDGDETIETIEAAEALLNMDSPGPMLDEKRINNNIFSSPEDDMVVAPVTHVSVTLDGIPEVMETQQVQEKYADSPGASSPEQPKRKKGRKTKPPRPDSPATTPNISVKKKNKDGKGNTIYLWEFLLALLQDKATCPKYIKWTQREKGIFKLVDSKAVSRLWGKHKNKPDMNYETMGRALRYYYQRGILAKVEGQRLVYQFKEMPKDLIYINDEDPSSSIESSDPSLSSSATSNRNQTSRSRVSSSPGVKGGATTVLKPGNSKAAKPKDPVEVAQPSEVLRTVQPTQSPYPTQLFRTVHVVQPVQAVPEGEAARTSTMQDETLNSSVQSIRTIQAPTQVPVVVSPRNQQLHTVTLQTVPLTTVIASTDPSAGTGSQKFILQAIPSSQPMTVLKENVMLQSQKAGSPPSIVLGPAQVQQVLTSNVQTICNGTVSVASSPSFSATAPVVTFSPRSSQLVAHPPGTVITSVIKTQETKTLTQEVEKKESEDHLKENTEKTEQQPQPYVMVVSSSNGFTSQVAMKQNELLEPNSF
# SPIB, sequence (Q01892 whole entry): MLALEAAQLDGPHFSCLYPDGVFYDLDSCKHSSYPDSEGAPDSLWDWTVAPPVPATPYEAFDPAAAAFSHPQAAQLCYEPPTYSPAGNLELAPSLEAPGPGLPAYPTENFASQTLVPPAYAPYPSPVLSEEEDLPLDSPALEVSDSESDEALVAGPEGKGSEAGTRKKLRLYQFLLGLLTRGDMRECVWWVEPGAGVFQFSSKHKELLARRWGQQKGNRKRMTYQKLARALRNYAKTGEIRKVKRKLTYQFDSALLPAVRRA
# ELF4, sequence (Q99607 whole entry): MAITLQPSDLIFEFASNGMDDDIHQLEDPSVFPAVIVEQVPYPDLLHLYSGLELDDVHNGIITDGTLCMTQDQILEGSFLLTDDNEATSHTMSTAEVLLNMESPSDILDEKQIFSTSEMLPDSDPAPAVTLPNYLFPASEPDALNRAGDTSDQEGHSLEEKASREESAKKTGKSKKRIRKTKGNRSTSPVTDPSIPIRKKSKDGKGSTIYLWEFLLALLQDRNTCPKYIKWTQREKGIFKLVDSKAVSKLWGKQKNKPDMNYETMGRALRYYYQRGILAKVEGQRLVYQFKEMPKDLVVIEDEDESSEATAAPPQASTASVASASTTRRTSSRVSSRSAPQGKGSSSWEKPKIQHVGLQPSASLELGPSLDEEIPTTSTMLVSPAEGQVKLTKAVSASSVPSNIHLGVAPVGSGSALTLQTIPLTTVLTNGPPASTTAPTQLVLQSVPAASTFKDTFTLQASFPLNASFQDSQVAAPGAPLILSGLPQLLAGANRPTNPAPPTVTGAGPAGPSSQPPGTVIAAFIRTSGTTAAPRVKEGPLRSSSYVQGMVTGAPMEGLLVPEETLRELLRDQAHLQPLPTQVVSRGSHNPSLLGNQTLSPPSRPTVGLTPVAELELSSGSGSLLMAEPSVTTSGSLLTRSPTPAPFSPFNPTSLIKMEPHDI
sequence,measurement,setting,value
CTTAAC,binding signal,FLI1,"1.21 fold enrichment (6-mer frequency, TF over GST control)"
same,binding signal,ELK1,"1.17 fold enrichment (6-mer frequency, TF over GST control)"
same,binding signal,GABPA,"1.28 fold enrichment (6-mer frequency, TF over GST control)"
same,binding signal,ERG,"1.26 fold enrichment (6-mer frequency, TF over GST control)"
same,binding signal,ELF1,"1.35 fold enrichment (6-mer frequency, TF over GST control)"
same,binding signal,EHF,"1.26 fold enrichment (6-mer frequency, TF over GST control)"
same,binding signal,SPI1,"1.32 fold enrichment (6-mer frequency, TF over GST control)"
same,binding signal,SPIB,"1.4 fold enrichment (6-mer frequency, TF over GST control)"
same,binding signal,ELK3,"1.31 fold enrichment (6-mer frequency, TF over GST control)"
same,binding signal,FEV,"1.27 fold enrichment (6-mer frequency, TF over GST control)"
same,binding signal,ETV5,"1.26 fold enrichment (6-mer frequency, TF over GST control)"
same,binding signal,HSF1,"1.72 fold enrichment (6-mer frequency, TF over GST control)"
same,binding signal,SPIC,"1.18 fold enrichment (6-mer frequency, TF over GST control)"
same,binding signal,ELF4,"1.28 fold enrichment (6-mer frequency, TF over GST control)"
same,binding signal,ELK4,"1.34 fold enrichment (6-mer frequency, TF over GST control)"
same,binding signal,ETV2,"1.25 fold enrichment (6-mer frequency, TF over GST control)"
same,binding signal,ELF3,"1.36 fold enrichment (6-mer frequency, TF over GST control)"
same,binding signal,CRX,"2.4 fold enrichment (6-mer frequency, TF over GST control)"
same,binding signal,ETV1,"1.14 fold enrichment (6-mer frequency, TF over GST control)"

# Source: publication PMC7862700, “An all-to-all approach to the identification of sequence-specific readers for epigenetic DNA modifications on cytosine”
